Laboratory results: PubChem BioAssay (NCATS)
For part of these data: Entries with a potency or affinity are not part of this list. Active and inactive are the calls of the source. No rule for the calls is given here.

How the values were obtained:
[1] = Ebola virus entry assay, green fluorescence channel
[2] = Ebola virus entry assay, blue channel fluorescence
[3] = Ebola virus entry assay, ratio channel
[4] = Ebola virus entry assay, green channel fluorescence
[5] = Ebola virus entry assay, reporter ratio channel; Channel type: primary
[6] = Ebola virus entry assay, blue channel (ratio component)

Measured: efficacy
For efficacy in this document: 0% is about no effect.

CC1CCc2cc(F)cc3c(=O)c(C(=O)O)cn1c23 (stereo not given)
inactive: [1] -9.54% | [2] | [3] | [4] | [5] | [6]

C=CCSCC1Nc2cc(Cl)c(S(N)(=O)=O)cc2S(=O)(=O)N1 (stereo not given)
inactive: [1] -29.5% | [2] | [3] | [4] | [5] | [6]

O=c1[nH]c2cc(C(F)(F)F)c(N3CCOCC3)cc2n(CP(=O)(O)O)c1=O
inactive: [1] -34.7% | [2] | [3] | [4] | [5] | [6]

O=C(OCC(COC(=O)c1cccnc1)(COC(=O)c1cccnc1)COC(=O)c1cccnc1)c1cccnc1
inactive: [1] -29.2% | [2] | [3] | [4] | [5] | [6]

COCc1c(C(C)C)nc(C(C)C)c(/C=C/[C@@H](O)C[C@@H](O)CC(=O)O)c1-c1ccc(F)cc1
inactive: [1] 9.5% | [2] | [3] | [4] | [5] | [6]
